Test [1] is described as follows: P-glycoprotein substrates identified in KB-3-1 adenocarcinoma cell line, qHTS therapeutic library screen (AID 1346986). Note: nearly all actives have a fitted effect of over 60% in size.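 Note: potency is for cytotoxicity meaning loss of cell viability.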 To be noted: KB-3-1 parental cells viability, CellTiter-Glo, 72 h; series mostly up to 44.5 µM. Put shortly: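 Viability by CellTiter-Glo after 72 h compound exposure at 37 degree C, 5% CO2. Cytotoxic call: curve class -1.1 to -2.4, maximum response >50%, AC50 < 10 uM, compared across KB-3-1 and P-gp-overexpressing KB-8-5-11.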

A short description of test [2]: P-glycoprotein substrates identified in KB-8-5-11 adenocarcinoma cell line, qHTS therapeutic library screen (AID 1346987). Note: nearly all actives have a fitted effect of over 65% in size. To be noted: KB-8-5-11 (P-gp overexpressing) viability, CellTiter-Glo, 72 h; series mostly up to 44.5 µM. An outline of the steps:
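In this qHTS, P-gp-rich KB-8-5-11 cells received library compounds across a concentration range. Viability was quantified by luminescence after 72 h at 37 degree C.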

Several values for one entry are separate records, joined by “and”; a condition that tells them apart may be missing. Identical values can stand only once. Results filed as inconclusive are left out. Activity calls are given as the source filed them. Calls come from the whole dose curve; as a rule, active = well fitted curve in the direction sought with a large enough effect; inconclusive = small, poorly fitted or top-dose-only effect, or another doubt; inactive = no such curve, though single readings can be large; an effect the other way counts as inactive or inconclusive.
Potency is the fitted concentration of half-maximal effect.

As to `C/C1=C\CC[C@H](C)CCO[C@@H]2O[C@H](CO[C@@H]3OC[C@](O)(COC1=O)[C@H]3O)[C@@H](O)[C@H](O)[C@H]2O`, the Potency entry in test [1] and in test [2] was “inactive” in each case.

For `CC(=O)OCC1(O)CCC2C(COC3OC(CO)C(O)C(O)C3OC(=O)/C=C/c3ccc(O)cc3)=COC(OC(=O)CC(C)C)C21` (stereo not given), the Potency entry in test [1] and in test [2] was “inactive” in each case.

Regarding `CNC(=O)c1cccc(-c2ccc3c(N4CCOC[C@@H]4C)nc(N4CCOC[C@@H]4C)nc3n2)c1`, the Potency in test [1] is 920 nM (active); in test [2], 366 nM (active) and 580 nM (active).

With `COc1cc2occc2c(O[C@@H]2O[C@H](CO)[C@@H](O)[C@H](O)[C@H]2O)c1CCC(=O)O`, the Potency entry in test [1] and in test [2] was “inactive” each time.

Consider `C[C@H]1CC[C@@H]2N(C1)C[C@@H]1[C@H]([C@@H](O)[C@H](O)[C@]3(O)[C@H]1C[C@@]14OC5(O)[C@@H](C[C@@H](O)[C@@H]31)[C@]4(C)CC[C@@H]5O)[C@]2(C)O`, for which the Potency entry in test [1] and in test [2] was “inactive” in each case.

With `COC(=O)C1=CO[C@@H](O[C@@H]2O[C@H](CO)[C@@H](O)[C@H](O)[C@H]2O)C2C1C(=O)C[C@H]2C` (stereo not given in full), the Potency entry in test [1] and in test [2] was “inactive” throughout.

On to `CC(=O)/C=C/[C@H]1[C@](C)(O)[C@@H](O)[C@H](OC(C)=O)C2C(C)(C)CCC[C@@]21C` (stereo not given in full), for which the Potency entry in test [1] and in test [2] was “inactive” each time.

As to `O=C(CC1C(=O)Nc2ccccc21)OC[C@H]1O[C@@H](OCCc2ccc(O)cc2)[C@H](O)[C@@H](O)[C@@H]1O` (stereo not given in full), the Potency result in test [1] and in test [2] was “inactive” in each case.

Consider `CC1CCN(C(=O)CC#N)CC1N(C)c1ncnc2[nH]ccc12` (stereo not given), for which the Potency result in test [1] and in test [2] was “inactive” throughout.

Regarding `CC(=O)OC1C[C@@]2(C)[C@@H](CC[C@@H](C)[C@]23Cc2c(O)cc4c(c2O3)CNC4=O)C(C)(C)[C@@H]1O` (stereo not given in full), the Potency result in test [1] and in test [2] was “inactive” throughout.

The values are drawn from PubChem BioAssay (NCATS).
